Drawing on paper PMC9911399, “Two distinct binding modes provide the RNA-binding protein RbFox with extraordinary sequence specificity”, this text covers binding signal for 38 molecules.

Positions count from the first letter of the chain named. Whole data set: some 16,000 sequences, median “ka relative to ugcaugu” near 0.0091, cut for the highest 2% near 0.032. The full list was thinned out, with the highest values kept by preference.

First the molecules themselves.
B1: CUCAACC (DNA:RNA)
RNA: GGGAGACCGGAAUUCAGAUUGUCCCUCAACCUUAAAUCCCGUCGUAGCCACCA
DNA 1: CAATCTGAATTCCGGTCTCCC
DNA 2: TGGTGGCTACGACGGGATT
B2: GAUGAAG (DNA:RNA)
RNA: B1 RNA with C25G, U26A, C27U, A28G, C30A, C31G
DNA 1: CAATCTGAATTCCGGTCTCCC
DNA 2: TGGTGGCTACGACGGGATT
B3: ACGCGCU (DNA:RNA)
RNA: B1 RNA with C25A, U26C, C27G, A28C, A29G, C31U
DNA 1: CAATCTGAATTCCGGTCTCCC
DNA 2: TGGTGGCTACGACGGGATT
B4: GAGAGCU (DNA:RNA)
RNA: B1 RNA with C25G, U26A, C27G, A29G, C31U
DNA 1: CAATCTGAATTCCGGTCTCCC
DNA 2: TGGTGGCTACGACGGGATT
B5: ACGUGAA (DNA:RNA)
RNA: GGGAGACCGGAAUUCAGAUUGUCCACGUGAAUUAAAUCCCGUCGUAGCCACCA
DNA 1: CAATCTGAATTCCGGTCTCCC
DNA 2: TGGTGGCTACGACGGGATT
B6: CGUCAAG (DNA:RNA)
RNA: B1 RNA with U26G, C27U, A28C, C30A, C31G
DNA 1: CAATCTGAATTCCGGTCTCCC
DNA 2: TGGTGGCTACGACGGGATT
B7: CCUGCAA (DNA:RNA)
RNA: B5 RNA with A25C, G27U, U28G, G29C
DNA 1: CAATCTGAATTCCGGTCTCCC
DNA 2: TGGTGGCTACGACGGGATT
B8: UGAUUGU (DNA:RNA)
RNA: B5 RNA with A25U, C26G, G27A, G29U, A30G, A31U
DNA 1: CAATCTGAATTCCGGTCTCCC
DNA 2: TGGTGGCTACGACGGGATT
B9: CCCUGAA (DNA:RNA)
RNA: B5 RNA with A25C, G27C
DNA 1: CAATCTGAATTCCGGTCTCCC
DNA 2: TGGTGGCTACGACGGGATT
B10: UGAAAUG (DNA:RNA)
RNA: B1 RNA with C25U, U26G, C27A, C30U, C31G
DNA 1: CAATCTGAATTCCGGTCTCCC
DNA 2: TGGTGGCTACGACGGGATT
B11: UGAAUGU (DNA:RNA)
RNA: B1 RNA with C25U, U26G, C27A, A29U, C30G, C31U
DNA 1: CAATCTGAATTCCGGTCTCCC
DNA 2: TGGTGGCTACGACGGGATT
B12: CUGAAUG (DNA:RNA)
RNA: B1 RNA with C27G, C30U, C31G
DNA 1: CAATCTGAATTCCGGTCTCCC
DNA 2: TGGTGGCTACGACGGGATT
B13: CUGAAUC (DNA:RNA)
RNA: B1 RNA with C27G, C30U
DNA 1: CAATCTGAATTCCGGTCTCCC
DNA 2: TGGTGGCTACGACGGGATT
B14: CGCAUAC (DNA:RNA)
RNA: B1 RNA with U26G, A29U, C30A
DNA 1: CAATCTGAATTCCGGTCTCCC
DNA 2: TGGTGGCTACGACGGGATT
B15: AUGCGCC (DNA:RNA)
RNA: B5 RNA with C26U, U28C, A30C, A31C
DNA 1: CAATCTGAATTCCGGTCTCCC
DNA 2: TGGTGGCTACGACGGGATT
B16: AACACCC (DNA:RNA)
RNA: B1 RNA with C25A, U26A, A29C
DNA 1: CAATCTGAATTCCGGTCTCCC
DNA 2: TGGTGGCTACGACGGGATT
B17: AAUUUUC (DNA:RNA)
RNA: B5 RNA with C26A, G27U, G29U, A30U, A31C
DNA 1: CAATCTGAATTCCGGTCTCCC
DNA 2: TGGTGGCTACGACGGGATT
B18: ACAGCCG (DNA:RNA)
RNA: B5 RNA with G27A, U28G, G29C, A30C, A31G
DNA 1: CAATCTGAATTCCGGTCTCCC
DNA 2: TGGTGGCTACGACGGGATT
B19: UGGGCCC (DNA:RNA)
RNA: B1 RNA with C25U, U26G, C27G, A28G, A29C
DNA 1: CAATCTGAATTCCGGTCTCCC
DNA 2: TGGTGGCTACGACGGGATT
B20: UGGGCCU (DNA:RNA)
RNA: B5 RNA with A25U, C26G, U28G, G29C, A30C, A31U
DNA 1: CAATCTGAATTCCGGTCTCCC
DNA 2: TGGTGGCTACGACGGGATT
B21: UGGGGCC (DNA:RNA)
RNA: B5 RNA with A25U, C26G, U28G, A30C, A31C
DNA 1: CAATCTGAATTCCGGTCTCCC
DNA 2: TGGTGGCTACGACGGGATT
B22: UGGGCCG (DNA:RNA)
RNA: B5 RNA with A25U, C26G, U28G, G29C, A30C, A31G
DNA 1: CAATCTGAATTCCGGTCTCCC
DNA 2: TGGTGGCTACGACGGGATT
B23: CUGGGCC (DNA:RNA)
RNA: B1 RNA with C27G, A28G, A29G
DNA 1: CAATCTGAATTCCGGTCTCCC
DNA 2: TGGTGGCTACGACGGGATT
B24: UGGCCGU (DNA:RNA)
RNA: B5 RNA with A25U, C26G, U28C, G29C, A30G, A31U
DNA 1: CAATCTGAATTCCGGTCTCCC
DNA 2: TGGTGGCTACGACGGGATT
B25: GACUUCU (DNA:RNA)
RNA: B1 RNA with C25G, U26A, A28U, A29U, C31U
DNA 1: CAATCTGAATTCCGGTCTCCC
DNA 2: TGGTGGCTACGACGGGATT
B26: UCCAGUC (DNA:RNA)
RNA: B1 RNA with C25U, U26C, A29G, C30U
DNA 1: CAATCTGAATTCCGGTCTCCC
DNA 2: TGGTGGCTACGACGGGATT
B27: GGCAUGU (DNA:RNA)
RNA: B1 RNA with C25G, U26G, A29U, C30G, C31U
DNA 1: CAATCTGAATTCCGGTCTCCC
DNA 2: TGGTGGCTACGACGGGATT
B28: ACCGGCA (DNA:RNA)
RNA: B5 RNA with G27C, U28G, A30C
DNA 1: CAATCTGAATTCCGGTCTCCC
DNA 2: TGGTGGCTACGACGGGATT
B29: GUCAUGU (DNA:RNA)
RNA: B1 RNA with C25G, A29U, C30G, C31U
DNA 1: CAATCTGAATTCCGGTCTCCC
DNA 2: TGGTGGCTACGACGGGATT
B30: UGGCAUG (DNA:RNA)
RNA: B5 RNA with A25U, C26G, U28C, G29A, A30U, A31G
DNA 1: CAATCTGAATTCCGGTCTCCC
DNA 2: TGGTGGCTACGACGGGATT
B31: GGCAUUG (DNA:RNA)
RNA: B1 RNA with C25G, U26G, A29U, C30U, C31G
DNA 1: CAATCTGAATTCCGGTCTCCC
DNA 2: TGGTGGCTACGACGGGATT
B32: AGGCAUC (DNA:RNA)
RNA: B5 RNA with C26G, U28C, G29A, A30U, A31C
DNA 1: CAATCTGAATTCCGGTCTCCC
DNA 2: TGGTGGCTACGACGGGATT
B33: AUGUCGU (DNA:RNA)
RNA: B5 RNA with C26U, G29C, A30G, A31U
DNA 1: CAATCTGAATTCCGGTCTCCC
DNA 2: TGGTGGCTACGACGGGATT
B34: CGGCAUG (DNA:RNA)
RNA: B1 RNA with U26G, C27G, A28C, C30U, C31G
DNA 1: CAATCTGAATTCCGGTCTCCC
DNA 2: TGGTGGCTACGACGGGATT
B35: AGGCAUG (DNA:RNA)
RNA: B5 RNA with C26G, U28C, G29A, A30U, A31G
DNA 1: CAATCTGAATTCCGGTCTCCC
DNA 2: TGGTGGCTACGACGGGATT
B36: UGGCAUC (DNA:RNA)
RNA: B1 RNA with C25U, U26G, C27G, A28C, C30U
DNA 1: CAATCTGAATTCCGGTCTCCC
DNA 2: TGGTGGCTACGACGGGATT
B37: AGGCAUA (DNA:RNA)
RNA: B5 RNA with C26G, U28C, G29A, A30U
DNA 1: CAATCTGAATTCCGGTCTCCC
DNA 2: TGGTGGCTACGACGGGATT
B38: UGGCAUA (DNA:RNA)
RNA: B5 RNA with A25U, C26G, U28C, G29A, A30U
DNA 1: CAATCTGAATTCCGGTCTCCC
DNA 2: TGGTGGCTACGACGGGATT

In the test the target is T1, RBFOX1 RRM (Homo sapiens, UniProt Q9NWB1 109-208).
T1 sequence: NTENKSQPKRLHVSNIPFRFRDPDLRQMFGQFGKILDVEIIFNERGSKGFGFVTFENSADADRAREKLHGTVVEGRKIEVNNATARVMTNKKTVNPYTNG
Kind of test: EMSA; HiTS-Eq, 1 nM pool, 10 min; buffer printed only for the single-RNA assays: 10 mM Tris pH 7.5, 150 mM NaCl, 3.4 mM EDTA, 0.001% NP-40, 30 C. The settings on record: tags: His6 N-terminal (pET28a); label: 5' 32P. A digest of the protocol: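 These values rest on relative association constants, computed from read-count changes of each RNA species versus the control reaction and normalised to the cognate motif. Reads came from free RNA recovered by 8% native PAGE after purified RbFox RRM (wild type or mutant) at increasing concentrations was equilibrated for 10 min in 50 µL with 1 nM of a 5′-radiolabelled pool with 7 randomized nucleotides and DNA-annealed flanks.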
For orientation: In EMSA bound probe runs differently from free probe, usually more slowly.
On to B1, for which the binding signal is 0.000946 KA relative to UGCAUGU.
Consider B2, for which the binding signal was 0.0183 KA relative to UGCAUGU.
Next, B3: 0.00889 KA relative to UGCAUGU.
Next, B4: 0.016 KA relative to UGCAUGU; B5: 0.00505 KA relative to UGCAUGU; B6: 0.0065 KA relative to UGCAUGU.
For the molecule B7, the binding signal is 0.00899 KA relative to UGCAUGU.
Next, B8: 0.0253 KA relative to UGCAUGU.
Under B9 stands 0.00426 KA relative to UGCAUGU; under B10, 0.0128 KA relative to UGCAUGU; under B11, 0.0386 KA relative to UGCAUGU.
As for B12, the binding signal is 0.0348 KA relative to UGCAUGU.
B13: the binding signal was 0.00905 KA relative to UGCAUGU.
Next, B14: 0.0068 KA relative to UGCAUGU; B15: 0.0101 KA relative to UGCAUGU; B16: 0.000265 KA relative to UGCAUGU.
Regarding B17, the binding signal was 0.00788 KA relative to UGCAUGU.
B18: the binding signal was 0.00101 KA relative to UGCAUGU.
B19: the binding signal was 0.0266 KA relative to UGCAUGU.
For the molecule B20, the binding signal was 0.0237 KA relative to UGCAUGU.
B21: the binding signal was 0.0345 KA relative to UGCAUGU.
With B22, the binding signal was 0.0335 KA relative to UGCAUGU.
Next, B23: 0.0274 KA relative to UGCAUGU.
In the case of B24, the binding signal was 0.023 KA relative to UGCAUGU.
Next, B25: 0.0118 KA relative to UGCAUGU; B26: 0.00851 KA relative to UGCAUGU; B27: 0.426 KA relative to UGCAUGU.
On to B28, for which the binding signal was 0.00809 KA relative to UGCAUGU.
Under B29 stands 0.0129 KA relative to UGCAUGU; under B30, 0.696 KA relative to UGCAUGU; under B31, 0.0108 KA relative to UGCAUGU.
B32: the binding signal was 0.0123 KA relative to UGCAUGU.
B33: the binding signal is 0.0142 KA relative to UGCAUGU.
Regarding B34, the binding signal was 0.573 KA relative to UGCAUGU.
For the molecule B35, the binding signal was 0.662 KA relative to UGCAUGU.
Under B36 stands 0.0211 KA relative to UGCAUGU; under B37, 0.00927 KA relative to UGCAUGU; under B38, 0.0137 KA relative to UGCAUGU.
